The other results are listed elsewhere or left out. A call without a number means that no potency is given here. Results filed as inconclusive are left out. The source made the active and inactive calls. The call rests on the fitted dose curve; in most records, active means well fitted inhibition curve with a large enough effect; inconclusive means small, poorly fitted or top-dose-only effect; inactive means flat fitted curve, though single readings scatter.
Experiment: Secondary Assay for Inhibitors of Human Galactokinase (GALK): HEK-293 Cell Viability Assay
Details: HEK-293 viability, ATP luminescence (CellTiter-Glo), 24/48 h; series mostly up to 46.1 µM
Description: NIH Molecular Libraries Probe Production Centers Network [MLPCN] NIH Chemical Genomics Center [NCGC] MLPCN Grant: R03 MH085689-01 Assay Submitter (PI): Kent Lai (University of Utah School of Medicine, 50 N Mario Capecchi Drive, Salt Lake City, UT 84132) NCGC Assay Overview Cytotoxicity of the active compounds in the GALK qHTS screen (AID 1868) was assessed using the CellTiter-Glo Luminescent Cell Viability Assay kit (Promega, USA) in the HEK-293 (ATCC) cell line. CellTiter-Glo measures the intracellular ATP present in metabolically active cells using Ultra-Glo as the luciferase to detect ATP levels. In brief, the luciferase in the buffer catalyzes the oxidation of luciferin to oxyluciferin and light which is dependent on ATP. […] Wells treated with various concentrations of cycloheximide (Sigma) and DMSO, and wells with media alone were used as positive and negative controls, respectively. […] [1] http://www.promega.com/tbs/tb288/tb288.pdf
NCGC Assay Protocol Summary: HEK-293 cells were grown in a flask up to 80% confluence. Cells were trypsinized, washed, and resuspended in MEM Eagle + 10% FBS + 1% pen-strep media at a concentration of 120 cells/uL. Five uL/well of cell solution was dispensed into a 1536-well assay plates (Greiner, solid white medium-binding plates) with Aurora Discovery BioRAPTR Flying Reagent Dispenser (FRD; Beckton-Dickenson). Cells were pre-incubated at 37 degree Celsius, 5% CO2 for four hours. Compound and control solutions (23nL) were then transferred to the assay plate using the Kalypsys 1536-pin tool. Assay plates were re- incubated at 37 degree Celsius, 5% CO2. After 24 or 48 hours, five uL of CellTiter Glo detection reagent was added. Luminescence signal was read with Perkin Elmer ViewLux plate reader after 30 min room temperature incubation.
With `O=C(Nc1nnc(S(=O)(=O)N2CCOCC2)s1)c1cccc(Br)c1` the Potency was “inactive”.
In the case of `CCS(=O)(=O)C1=NSC2=NC(=O)/C(=C\c3ccc(OS(=O)(=O)c4ccccc4)cc3)C(=N)N21`, the Potency is reported as “inactive”.
For `O=C1Nc2ccc([N+](=O)[O-])cc2C1=Nc1cccc(CO)c1`, the Potency was “inactive”.
For `N#C/C(=C(/O)Cc1cccc2ccccc12)c1nc2ccccc2s1`, the Potency was “inactive”.
For `O=C1CCCC2=C1[C@@]1(CCC(c3ccccc3)C1)N=C(Nc1nc3ccccc3o1)N2` (some centres undefined), the Potency was “inactive”.
In the case of `COc1cccc2cc(-c3cc(=O)oc4cc(C)c(O)cc34)oc12`, the Potency is reported as “inactive”.
For `CCOC(=O)c1c(C)[nH]c2c1-c1ccccc1C(=O)C2=O`, the Potency was 11.2 µM (active).
For `Oc1c(Cl)cc(Cl)c(Cl)c1Cc1c(O)c(Cl)cc(Cl)c1Cl`, the Potency was 7.91 µM (active).
With `N#Cc1c(N2CCCCC2)nc(N)c2c(N)nc(SCC(=O)O)cc12` the Potency was “inactive”.

— PubChem BioAssay AID2547 (National Center for Advancing Translational Sciences (NCATS), 2010)
Potency means the concentration at half of the fitted maximal effect.
